Source: PubChem (several laboratories)
DAT uptake mod – human DAT dopamine uptake with cocaine, either direction | Q01959 | LLC-PK1 hDAT cells, [14C]-dopamine uptake with cocaine IC80; actives deviate in either direction | B-score at 10 µM | 110,000 compounds, 1.3% hits | AID 449768;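 active = Z score or B-score, a plate-position-corrected score, falls beyond the plate's 99.7% confidence bounds, in either direction; inactive = both scores lie inside the 99.7% bounds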
EphB4 ephrin blk – EphB4-ephrin-B2 interaction antagonism; P54760; EphB4 LBD / TNYL-RAW-Alexa532 peptide, fluorescence polarization; inhibition, % at 7 µM; 97,000 compounds, 0.15% hits; AID 720;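 active = inhibition above the screen-wide mean inhibition plus 3 SD, cut at about 15% in these data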
Target sequence (P54760 whole entry, looked up, the tested form may be a part): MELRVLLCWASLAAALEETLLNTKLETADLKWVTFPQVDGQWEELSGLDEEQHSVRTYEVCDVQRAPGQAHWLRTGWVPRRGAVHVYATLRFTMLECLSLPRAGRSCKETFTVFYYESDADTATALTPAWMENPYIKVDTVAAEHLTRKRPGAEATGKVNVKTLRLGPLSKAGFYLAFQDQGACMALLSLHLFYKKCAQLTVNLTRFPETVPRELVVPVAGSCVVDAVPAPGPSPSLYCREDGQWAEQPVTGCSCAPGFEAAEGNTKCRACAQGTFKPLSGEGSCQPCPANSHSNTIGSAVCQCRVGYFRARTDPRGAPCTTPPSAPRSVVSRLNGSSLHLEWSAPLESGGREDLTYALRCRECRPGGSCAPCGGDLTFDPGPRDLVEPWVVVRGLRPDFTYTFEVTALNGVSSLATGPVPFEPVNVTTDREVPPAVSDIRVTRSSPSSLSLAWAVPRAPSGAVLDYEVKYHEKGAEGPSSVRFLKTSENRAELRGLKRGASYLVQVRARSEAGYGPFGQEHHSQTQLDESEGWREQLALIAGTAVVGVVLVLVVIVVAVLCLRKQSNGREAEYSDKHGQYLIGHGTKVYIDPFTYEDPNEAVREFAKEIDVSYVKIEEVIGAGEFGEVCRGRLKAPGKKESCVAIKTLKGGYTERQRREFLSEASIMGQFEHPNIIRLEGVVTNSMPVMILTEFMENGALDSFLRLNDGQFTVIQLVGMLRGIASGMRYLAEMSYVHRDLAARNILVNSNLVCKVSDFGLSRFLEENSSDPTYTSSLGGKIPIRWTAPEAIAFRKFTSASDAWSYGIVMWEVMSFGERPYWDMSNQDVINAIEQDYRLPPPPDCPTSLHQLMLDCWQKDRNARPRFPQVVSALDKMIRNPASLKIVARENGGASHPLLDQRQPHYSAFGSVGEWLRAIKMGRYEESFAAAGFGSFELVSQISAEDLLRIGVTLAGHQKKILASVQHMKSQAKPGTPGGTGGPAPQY
D1 mod – D1 dopamine receptor (human) allosteric modulation | P21728 | HEK293 D1, CRE-luciferase, dopamine EC30 potentiation; actives deviate in either direction | B-score at 10 µM | 58,000 compounds, 5.9% hits | AID 641;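 active = luminescence count or its row- and column-corrected plate score outside the 99.7% band of the plate's sample wells, on either side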
D1 PAM confirm – D1 receptor (human) allosteric modulation, confirmed; luminescence at 10 µM; 2,200 compounds, 88% hits; HEK293 D1 CRE-luciferase, dopamine EC30 potentiation; hits give high values; shares compounds with D1 mod;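 active = luminescence in either of two replicates above the same-plate mean plus 3 SD of the low-dose dopamine control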
D1 no dopamine – secondary test of D1 modulators: activity without dopamine. shares compounds with D1 mod. HEK293 D1 CRE-luciferase, luminescence, no dopamine; hits give high values. luminescence at 10 µM. 1,900 compounds, 0.8% hits; in the data active = luminescence above about 3900
Isoprot counter – isoproterenol response counter-screen activity for D1 modulators; calls only at 10 µM; shares compounds with D1 mod; HEK293 D1 CRE-luciferase, isoproterenol EC30 counter-screen; 2,200 compounds, 63% hits; AID 647;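 active = luminescence in either replicate above plate mean of wells with a partly effective reference agonist dose plus 3 SD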;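 also: isoproterenol raises cAMP through native beta-adrenoceptor Gs so signal bypasses D1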
Of the large screens only hits and unclear results are named; the others gave an inactive call (follow-up assays come after a bar, where shown). Shown is part of a subset that was picked to be rich in hits.

CN(Cc1ccccc1)c1nc2c(c(=O)[nH]c(=O)n2C)n1CCCSc1ncccn1	none (no result: D1 mod)
Cc1nc2ccccc2c2oc(C(=O)NCCCN3CCCC3=O)cc12	none (no result: EphB4 ephrin blk)
CC(C)C(=O)OCCN=C1NS(=O)(=O)c2ccccc21	none (no result: D1 mod)
CCN(CC)C(=O)CSc1nc2c(sc(=S)n2Cc2ccco2)c(=O)n1-c1ccccc1	none (no result: D1 mod)
Cc1cccc(NC(=S)N(CCN(C)C)C(C)c2ccccn2)c1 (stereo unspecified)	none (no result: D1 mod)
O=[N+]([O-])c1cc(-c2nnc(C34CC5CC(CC(C5)C3)C4)o2)cc([N+](=O)[O-])c1	none (no result: DAT uptake mod, D1 mod)
CCOC(=S)N/C(=N\S(=O)(=O)c1ccc(C)cc1)c1ccccc1	none (no result: D1 mod)
O=C(NCC(=O)N(CC1CCCO1)C1(C(=O)NC2CCCCC2)CCCCC1)c1ccccc1 (stereo unspecified)	none (no result: D1 mod)
Cc1sc2nc(CN3CCN(S(=O)(=O)c4cccc5nonc45)CC3)[nH]c(=O)c2c1C	D1 mod 3.6 | D1 PAM confirm 8576 | D1 no dopamine inactive | Isoprot counter inactive
CCOC(=O)CSc1nc2cccnc2n1-c1ccc(F)cc1	D1 mod 22 | D1 PAM confirm 24340 | D1 no dopamine inactive | Isoprot counter active
O=C(NCCn1ccc2ccccc21)c1ccc(S(=O)(=O)N2CCOCC2)cc1	none (no result: EphB4 ephrin blk)
CCOC(=O)C1CCCN(C(=O)c2cc(Cl)ccc2Cl)C1 (stereo unspecified)	D1 mod 4.2 | D1 PAM confirm 5420 | D1 no dopamine inactive | Isoprot counter inactive
CCOC(=O)c1oc2ccccc2c1NC(=O)c1ccccc1OC	D1 mod 4.5 | D1 PAM confirm 11400 | D1 no dopamine inactive | Isoprot counter active
CC(C)(C)NC(=O)C1Cc2ccccc2CN1C(=O)Nc1ccccc1Cl (stereo unspecified)	none (no result: D1 mod)
O=P(Cc1ccccn1)(c1ccccc1)c1ccccc1	none (no result: D1 mod)
O=C(Nc1ccc(N2CCCCC2)c(C(=O)O)c1)c1ccco1	none
CN(C)S(=O)(=O)c1cccc(NC(=O)Cn2cnc3ccccc3c2=O)c1	none (no result: D1 mod)
COc1cc2c(cc1OC)C1Cc3ccc(OC)c(OC)c3C[N+]1([O-])CC2 (stereo unspecified)	none (no result: EphB4 ephrin blk, D1 mod)
O=C(N/N=C1/CCCc2ccccc21)C(c1ccccc1)c1ccccc1	none (no result: D1 mod)
CCOC(=O)Cc1csc(NC(=O)CC(C)(C)C)n1	none (no result: D1 mod)
COc1cccc(C(=O)OCCN2C(=O)c3ccccc3C2=O)c1OC	D1 mod 3.1 | D1 PAM confirm 5788 | D1 no dopamine inactive | Isoprot counter active
Cc1ccc(C)c(NC(=O)CSc2nnc(CSc3nc(C)cc(C)n3)n2Cc2ccco2)c1	none (no result: EphB4 ephrin blk)
CCOc1ccc(-c2noc(COC)n2)cc1OC	D1 mod 3.4 | D1 PAM confirm 8824 | D1 no dopamine inactive | Isoprot counter inactive
O=C(CCN1C(=O)c2ccccc2C1=O)N1CCN(C2c3ccccc3-c3ccccc32)CC1	none (no result: D1 mod)
Cc1c2c(nc3c(C(=O)NC4CC4)cnn13)CCCC2	none
O=S1(=O)[C@H]2C[C@@H]3CC[C@]2(CN1Cc1cccc(F)c1)O3	none (no result: EphB4 ephrin blk, D1 mod)
COC(=O)[C@H](CC(C)C)NC(=O)NC1CCCCC1C (stereo partly specified)	none (no result: D1 mod)
c1ccc2c(c1)ccc1nnc(-c3ccc4c(c3)OCO4)n12	D1 mod 22 | D1 PAM confirm 24948 | D1 no dopamine inactive | Isoprot counter active
O=C(OC(C(=O)NCC1CCCO1)c1ccc(F)cc1)c1cccs1 (stereo unspecified)	none (no result: D1 mod)
CN(Cc1ccccc1)c1nc2c(c(=O)[nH]c(=O)n2C)n1Cc1ccccc1	D1 mod 23 | D1 PAM confirm 19372 | D1 no dopamine inactive | Isoprot counter active
COc1ccc(NC(=O)C2CCCN2c2ccc(OC)c(OC)c2)cc1OC (stereo unspecified)	D1 mod 6 (no result: EphB4 ephrin blk) | D1 PAM confirm 15612 | D1 no dopamine inactive | Isoprot counter active
CCCc1nc(N)c(C#N)c(N)c1C#N	D1 mod 19 | D1 PAM confirm 17760 | D1 no dopamine inactive | Isoprot counter active
CSCCC(NC(=O)OC(C)(C)C)C(=O)NC(C(=O)NC(CC(C)C)C(N)=O)C(C)C (stereo unspecified)	none (no result: D1 mod)
CCN1C(=O)N(S(=O)(=O)c2ccc(C)cc2)[C@@H](c2ccccc2)C(C(=O)OC)=C1C	none (no result: EphB4 ephrin blk, D1 mod)
C=CCn1c(SCc2nc3c(c(=O)[nH]c(=O)n3CCCC)n2CCC)nnc1-c1ccccc1	D1 mod 3.8 | D1 PAM confirm 9252 | D1 no dopamine inactive | Isoprot counter inactive
CCCCCC(=O)N1CC2(CC(c3cccc(NC(=O)CC)c3)=NO2)C[C@H]1C(N)=O (stereo partly specified)	none (no result: EphB4 ephrin blk, D1 mod)
Cc1ccc(CNS(=O)(=O)N(C)C)cc1	none (no result: D1 mod)
CCOc1ccc(Cc2nnc(N)s2)cc1OCC	D1 mod 11 | D1 PAM confirm 18204 | D1 no dopamine inactive | Isoprot counter active
COC(=O)[C@@]1(Cc2ccc(OC)cc2)[C@H]2c3cc(C(=O)N4CCCC4)n(CCc4c[nH]c5ccc(O)cc45)c3C[C@H]2CN1C(=O)c1ccccc1	none (no result: EphB4 ephrin blk, D1 mod)
Nc1cccc(-c2nc3ccccc3s2)c1	none (no result: D1 mod)
CCOc1ccc(CNC(=O)CCn2c(=O)oc3ccccc32)cc1	D1 mod 5.4 | D1 PAM confirm inactive | D1 no dopamine inactive | Isoprot counter inactive
CCOC(=O)c1c(C)nc2ncccn12	none
CSc1nc(NCC(C)C)nc(N2CCOCC2)n1	D1 mod 8.8 | D1 PAM confirm 26752 | D1 no dopamine inactive | Isoprot counter active
CN1C(=O)CC(N2CCN(CC(=O)N3CCCC3)CC2)C1=O (stereo unspecified)	none
COc1ccc(C2=NN(C(=O)CSc3cn(C)c4ccccc34)C(c3ccc(OC)cc3)C2)cc1 (stereo unspecified)	none (no result: D1 mod)
Cc1c(NS(=O)(=O)CC23CCC(CC2=O)C3(C)C)c(=O)n(-c2ccccc2)n1C (stereo unspecified)	D1 mod 3.3 | D1 PAM confirm inactive | D1 no dopamine inactive | Isoprot counter inactive
CCOC(=O)c1cc2c(=O)n3ccccc3nc2n(CCCOC)c1=NC(=O)c1cccnc1	D1 mod 3.8 (no result: DAT uptake mod) | D1 PAM confirm 9344 | D1 no dopamine inactive | Isoprot counter inactive
CC1(C)Cc2c(sc3c2c(=N)n(Cc2ccco2)c(=O)n3Cc2ccc(F)cc2)CO1	D1 mod 23 (no result: EphB4 ephrin blk) | D1 PAM confirm 17584 | D1 no dopamine inactive | Isoprot counter active
COC(C[C@@H](O)CC(=O)COCc1ccccc1)OC	none (no result: EphB4 ephrin blk, D1 mod)
Cc1cccc(-c2cc3nc4c(c(N5CCCC(O)C5)n3n2)CCC4)c1 (stereo unspecified)	DAT uptake mod 3.4, D1 mod 8.4 | D1 PAM confirm 18448 | D1 no dopamine inactive | Isoprot counter active
O=C(c1ccc(Br)s1)N1CCN(C/C=C/c2ccccc2)CC1	none (no result: D1 mod)
Clc1cccc2sc(N3CCOCC3)nc12	none
O=C(CSc1nc2scc(-c3ccco3)c2c(=O)n1-c1ccccc1)NCC1CCCO1 (stereo unspecified)	none
Cc1cc(C(=O)N(C)C)sc1-c1ccccc1	none (no result: D1 mod)
CCOc1ccccc1C(=O)N1CCN(c2cccc(Cl)c2)CC1	D1 mod 5.6 | D1 PAM confirm 10528 | D1 no dopamine inactive | Isoprot counter active
